Bioassay records (PubChem BioAssay)
This is a sample that favours compounds with a hit; in the whole collection about 9.3% have one here.
Rab9 promoter act – qHTS Assay for Rab9 Promoter Activators | AID 485297, 2010 | Huh7 Rab9 promoter-luciferase reporter, luminescence, 24 h | actives 2.8% (n = 320,000) | Potency, µM (series often up to 9.22 µM), for the others: at the top dose activation, negative = inhibition, actives largely listed as activators; note: % of control where 0% means no effect; nearly all actives have a fitted effect of over 60% in size
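Luminescence from Amplite-detected luciferase (10 minutes, ambient) reports Rab9 promoter activation. Before that, stable Rab9-luciferase Huh7 cells (1500/well, reduced-serum OP-MEM I plus 10% FBS) were exposed to compound for 24 hours at 37C.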
FLuc counter – qHTS profiling assay for firefly luciferase inhibitor/activator using purifed enzyme and Km concentrations of substrates (counterscreen for miR-21 project); AID 588342, 2011; purified FLuc, Km substrates, luminescence inhibition; Potency, µM (top dose mostly 57.5 µM), for inactives: at the highest dose activity change, negative = inhibition, actives largely listed as inhibitors; actives 6.9% (n = 360,000);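 note: plate controls were vehicle for no effect and reference inhibitor for full effect; nearly all actives have a fitted effect of over 55% in size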
Target sequence (P08659 whole entry, looked up): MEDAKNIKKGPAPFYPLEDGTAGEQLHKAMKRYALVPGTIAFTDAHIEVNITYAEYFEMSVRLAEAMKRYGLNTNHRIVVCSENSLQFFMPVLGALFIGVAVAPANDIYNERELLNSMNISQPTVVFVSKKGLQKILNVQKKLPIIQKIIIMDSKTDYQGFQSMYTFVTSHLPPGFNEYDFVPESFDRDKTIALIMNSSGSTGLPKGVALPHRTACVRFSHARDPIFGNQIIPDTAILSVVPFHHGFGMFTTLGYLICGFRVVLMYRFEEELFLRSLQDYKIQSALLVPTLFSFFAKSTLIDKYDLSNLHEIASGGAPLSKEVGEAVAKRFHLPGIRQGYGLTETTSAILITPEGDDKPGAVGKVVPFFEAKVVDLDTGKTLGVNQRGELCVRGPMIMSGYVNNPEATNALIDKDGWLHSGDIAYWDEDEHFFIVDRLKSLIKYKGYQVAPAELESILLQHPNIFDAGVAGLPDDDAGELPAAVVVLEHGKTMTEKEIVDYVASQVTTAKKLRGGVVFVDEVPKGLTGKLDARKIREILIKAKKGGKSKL
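Biochemical qHTS of compounds, final roughly 60 µM downward over six points, against 10 nM purified firefly luciferase using Km concentrations of substrates (10 uM D-luciferin, 10 uM ATP) in Tris acetate pH 7.5 buffer; luminescence output.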
NPC1 prom act – qHTS Assay for NPC1 Promoter Activators | Huh7 NPC1 promoter luciferase reporter, 24 h | Potency, µM (series often up to 9.22 µM), inactives show at the top dose activation, usual class: activators | actives 2.4% (n = 320,000) | AID 485313, 2010; note: % of control where 0% means no effect; nearly all actives have a fitted effect of over 60% in size
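Stable NPC1-promoter luciferase Huh7 line; cpd (DMSO) 24 h, 37 °C, 5% CO2; Amplite luciferase reagent 10 min RT; luminescence readout. qHTS format.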
ELG1 genotoxic – qHTS screen for small molecules that induce genotoxicity in human embryonic kidney (HEK293T) cells expressing luciferase-tagged ELG1; HEK293T ELG1-luciferase reporter, luminescence, 16 h; Potency, µM (highest dose often 46 µM), for inactives: at the highest dose activity change, positive = activation, most hits filed as activators; actives 1.3% (n = 330,000); AID 504466, 2011; note: % of control where 0% means no effect; nearly all actives have a fitted effect of over 60% in size
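Cells (2,000/well) expressing the ELG1-luciferase fusion are dosed by pin tool and kept 16 hr at 37 °C, 5% CO2. Signal comes from ONE-Glo luciferase reagent after 30 min at room temperature.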
ELG1 DNA repair – qHTS screen for small molecules that inhibit ELG1-dependent DNA repair in human embryonic kidney (HEK293T) cells expressing luciferase-tagged ELG1; HEK293T ELG1-luciferase reporter, luminescence, 16 h; DNA damage induced by 5-fluorouridine; Potency, µM (series often up to 46.1 µM), inactives show at the top dose activity change, negative = inhibition, most hits filed as inhibitors; actives 2.3% (n = 330,000); note: % is set by controls: 0 for no effect and ±100 for the full control effect; nearly all actives have a fitted effect of over 55% in size
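5-Fluorouridine DNA damage + compound/DMSO, 2,000 cells/well, 16 h, 37 °C/5% CO2. ONE-Glo, 30 min RT, luminescence. Readout = decrease in reporter signal.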
SMN2 splice enh – qHTS Assay for Enhancers of SMN2 Splice Variant Expression. HEK293 SMN2-luciferase splicing reporter, luminescence, 30-36 h. actives 2.8% (n = 210,000). Potency, µM (titrated, usually from 46.1 µM), inactives show top-dose activity change, positive = activation, hits mostly activators; note: % of control where 0% means no effect; nearly all actives have a fitted effect of over 55% in size
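HEK293 cells carry an SMN2 minigene-luciferase reporter in which exon 7 inclusion puts luciferase in frame. Cells were seeded at 2000 cells/well, attached for 10-12 hours, then exposed to compounds for 30-36 hours at 37C before ONE-Glo luminescence.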
Numbers without * were called inactive; ? = inconclusive; / = no result shown; [ ] = another dose, or the depositor's remark. Calls come from the whole dose curve; as a rule, active = well fitted curve in the direction sought with a large enough effect; inconclusive = small, poorly fitted or top-dose-only effect, or another doubt; inactive = no such curve, though single readings can be large; an effect the other way counts as inactive or inconclusive. Potency is the fitted concentration of half-maximal effect.

SMILES | Rab9 promoter act | FLuc counter | NPC1 prom act | ELG1 genotoxic | ELG1 DNA repair | SMN2 splice enh
CCO[C@H]1c2c(ccc3ccc(=O)oc23)OC(C)(C)[C@@H]1O | -1% | 3% | -2% | 1% | -1% | /
Cc1ccc(-n2[nH]c(C)c(/C=N/Nc3ccc([N+](=O)[O-])cc3[N+](=O)[O-])c2=O)cc1C | -17% | 13µM* | -3% | -13% | 10µM* | -73%
O=C(N/N=C/c1ccsc1)c1ccc2c(c1)OCO2 | 2.8µM* | 3.4µM* | 3.5µM* | ? | ? | /
COc1cc(NC(=O)c2cc3c(C)nc4ccccc4c3o2)cc(OC)c1OC | -3% | -17% | 1% | -7% | 7.3µM* | 1%
Cc1nc2ccccc2c2oc(C(=O)Nc3ccc(C(C)C)cc3)cc12 | -3% | -11% | -9% | -4% | 23µM* | -42%
CC1CCc2c(sc(NC(=O)CN3CCN(C(=O)c4ccco4)CC3)c2C#N)C1 (stereo unspecified) | -1% | ? | 1% | -3% | 16µM* | -27%
O=C(Cn1nnc2c(cnn2-c2ccccc2)c1=O)NCc1cccs1 | 23% | -2% | 16% | 2% | 0% | 20%
COc1cccc(NC(=S)NC(=O)/C=C/c2ccco2)c1 | 25% | 17µM* | 5% | ? | ? | /
O=C(NNC(=O)c1cccc(O)c1)Nc1ccc([N+](=O)[O-])cc1 | 2% | 4% | -1% | -4% | -13% | -7%
COc1cc(C(=O)N(C)CC2CCN(CCc3cccc(C(F)(F)F)c3)CC2)ccc1C | -3% | -2% | -1% | -2% | -23% | /
CC(C)c1ccc(OC(=O)c2ccc3c(=O)n4c(nc3c2)CCC4)cc1 | 3% | 12µM* | 0% | ? | 18% | /
CN1CCN(Cc2cc(Cl)c3cccnc3c2OC(=O)c2cccs2)CC1 | -2% | 4% | -1% | 0% | ? | -20%
O=C(Nc1ccccc1)OCCOc1ccccc1 | 0.89µM* | 11µM* | 4µM* | 12µM* | ? | ?
Cc1ccc2c(c1)nnn2C1CCN(CC(=O)N(c2ccccc2)c2ccccc2)CC1 | -5% | -1% | -9% | -13% | 16µM* | /
CCCNc1c(NS(=O)(=O)c2c(F)c(F)c(F)c(F)c2F)c(=O)oc2ccccc12 | 0% | -2% | -3% | -10% | -13% | /
Nc1cc(=O)[nH]c(SCC(=O)Nc2ccc(S(=O)(=O)N3CCCC3)cc2)n1 | / | / | / | 0% | 2% | /
Cc1cnc(NC(=O)CCNC(=O)c2ccc([N+](=O)[O-])cc2)s1 | 0% | 0% | 0% | 10% | -4% | 5%
CCOC(=O)C1CCCCN1C(=O)CCc1c(C)nc2cc(-c3ccccc3)nn2c1C (stereo unspecified) | -3% | 15µM* | 9% | -13% | ? | -49%
CCOC(=O)N1CCc2c(sc(NCc3sccc3C)c2C(=O)Nc2ccc(OC)cc2OC)C1 | / | 11µM* | / | / | / | /
COc1cccc(N2CCN(C(=O)c3ccc(CS(=O)c4ccc(C)cc4)o3)CC2)c1 (stereo unspecified) | -24% | -3% | -2% | 1% | 10% | /
COC(=O)CNC(=O)c1cccc(-c2ccc(OC)cc2)c1 | 15% | 19µM* | 8% | 4% | ? | 4%
NS(=O)(=O)c1ccc(CCNc2nc3c(-c4cccc(F)c4)nnn3c3ccccc23)cc1 | -8% | -1% | -1% | ? | 2.6µM* | 22%
CC(C)(C)OC(=O)C[C@H]1C/C=C\C[C@H](CC(=O)N(CCO)Cc2ccccc2)C(=O)N[C@@H](c2ccccc2)COC1=O | / | / | / | -7% | 8.2µM* | /
CCN(CC(=O)Nc1ccccc1Br)Cc1nc2ccccc2c(=O)[nH]1 | 1% | -1% | -3% | 0% | ? | 20%
Cc1ccc(OCC(=O)N/N=C\c2cccn2C)c([N+](=O)[O-])c1 | 15% | 11µM* | 5% | 10% | ? | /
SMILES | Rab9 promoter act | FLuc counter | NPC1 prom act | ELG1 genotoxic | ELG1 DNA repair | SMN2 splice enh
CCOc1ccc(N2C(=O)c3ccccc3C2O)cc1 (stereo unspecified) | ? | 12µM* | 3.2µM* | 9.2µM* | ? | 13µM*
Cc1ccc(NC(=O)c2ccc3c(c2)nnn3C)cc1 | ? | -19% | 27% | ? | ? | 26%
CCOc1ccccc1NC(=O)c1cccc(S(=O)(=O)N(Cc2ccccc2)c2ccccc2OC)c1 | -3% | 6% | -9% | -2% | -17% | -17%
CCOC(=O)c1ccc(NC(=O)c2cccc3c(=O)c4c([nH]c23)CCCC4)cc1 | / | 2% | / | / | / | /
Fc1cccc(CSc2ccc(-c3ccc4c(c3)OCO4)nn2)c1 | 17% | 11µM* | 12% | 26% | ? | ?
NC(=O)c1ccsc1NC(=O)COC(=O)/C=C/c1ccccc1 | 0% | 11µM* | 7% | -17% | ? | /
Cc1ccc(C(=O)n2c(=S)nc3ccccn32)cc1 | 0.63µM* | 0.12µM* | 0.79µM* | ? | ? | 2µM*
c1ccc(-c2cn(-c3ccccc3)c3[n+]2CCCS3)cc1 | -20% | 0% | -6% | -15% | 21µM* | /
COc1cc(NC(=O)c2ccccc2OCc2ccccc2)cc(OC)c1OC | 6% | 0% | -5% | -6% | 16µM* | /
COc1ccc(NC(=O)c2ccccc2NC(=O)NC2CCCCC2)cc1 | 18% | 5.4µM* | 21% | 4% | ? | 20%
Cc1ccc(NC(=O)CN(C)C(=O)C(Sc2ccccc2)c2ccccc2)cc1 (stereo unspecified) | -2% | -3% | -4% | -7% | -25% | /
COc1ccc(S(=O)(=O)N2CCN(C(=O)C3CC3)CC2)cc1 | -1% | -1% | 3% | 0% | 10% | /
CN(C(=O)COC(=O)c1cc(S(=O)(=O)N2CCOCC2)ccc1Cl)C1CCS(=O)(=O)C1 (stereo unspecified) | -6% | 0% | -1% | 1% | -1% | /
CC(C)NC(=O)N(C)C[C@H]1Oc2ccc(NC(=O)C3CCCCC3)cc2C(=O)N([C@H](C)CO)C[C@@H]1C | / | / | / | 4% | ? | /
O=c1[nH]c(/C=C/c2ccccc2Cl)nc2ccccc12 | 0.4µM* | 0.85µM* | ? | 2.1µM* | ? | /
N/N=C(\Cc1cscn1)c1ccc(O)cc1O | -8% | 1% | -9% | 1% | 23µM* | /
CCOc1ccc(CNC(=O)c2cccc(NC(=O)C3=C(C)OCCS3)c2)cc1 | 17% | ? | 4% | -5% | ? | /
COc1ccc(C(C)C)cc1S(=O)(=O)N1CCC(C(=O)NCC2CCCO2)CC1 (stereo unspecified) | -3% | 5% | 2% | -4% | -6% | /
